Cycloheximide cs = affects cycloheximide protein synthesis inhibition readout, counter-screen. max response, %. 12% of 300,000 active. cell reporter, cycloheximide protein synthesis inhibition counterscreen; in the data active = max response mostly above about 13%, no sharp cut-off; inactive = mostly below about 14%; also: read at 38.3 µM for the half of the compounds with a filed dose; 0% is about no effect
NS1 function inh = inhibitors of influenza NS1 protein function. Potency, µM (doses to about 46.1 µM), without a hit: at the highest dose activity, positive = more growth. 0.4% of 270,000 active; calls by dose curve; also: potency is read from the fitted curve at half-maximal effect; actives are rising curves; nearly all actives have a fitted effect of over 50% in size
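S. cerevisiae expressing influenza A NS1, grown in glucose, washed, then diluted 1:100 into pH 6.0 -URA galactose medium with 23 nl compound. Growth recovery read as OD600; NS1-free strain serves as control.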
Pf growth 48h = inhibits P. falciparum growth in the first generation, 48 h. P. falciparum luciferase growth in erythrocytes, 48 h. Potency, µM (highest dose often 28.7 µM), for inactives: top-dose activity change, negative = inhibition, most hits filed as inhibitors. 5.9% of 310,000 active; also: potency is read from the fitted curve at half-maximal effect; % is scaled to controls: 0 for no effect and ±100 for the full control effect
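Luciferase-expressing P. falciparum in infected erythrocytes (2% hematocrit, 0.1% parasitemia final) in RPMI 1640/0.5% Albumax were exposed to compound for 48 hours at 37 C, 5% CO2; growth read as luminescence.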
Pf growth 96h = P. falciparum growth inhibition at 96 hours; P. falciparum luciferase reporter growth, 96 h; Potency, µM (top dose mostly 28.7 µM), without a hit: top-dose activity change, negative = inhibition, hits mostly inhibitors; 6.9% of 320,000 active; AID 504834; also: potency is read from the fitted curve at half-maximal effect; % is scaled to controls: 0 for no effect and ±100 for the full control effect
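P. falciparum expressing integrated firefly luciferase, in erythrocytes at 2% hematocrit, 0.05% parasitemia, incubated with compounds 96 h at 37 C, 5% CO2. Growth inhibition read as loss of luminescence; two-generation exposure targets delayed-death apicoplast inhibitors.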
Shiga inhibitor = blocks Shiga toxin action in Vero cells | Vero cells, Shiga toxin protein synthesis inhibition reporter | inhibition, % at 38.7 µM | 9.2% of 290,000 active | AID 2315; in the data active = inhibition mostly above about 28%, no sharp cut-off; inactive = mostly below about 43%; also: 0% is about no effect
SARS PLP yeast = inhibitors of SARS-CoV papain-like protease in yeast; Potency, µM (highest dose often 32.9 µM), inactives show at the top dose activity, positive = growth rescue, actives largely listed as activators; S. cerevisiae expressing SARS-CoV PLpro, growth rescue; 0.19% of 330,000 active; calls by dose curve; also: potency is read from the fitted curve at half-maximal effect; 0% is about no effect; nearly all actives have a fitted effect of over 55% in size
An asterisk follows results filed as active; ? = inconclusive; / = not tested or not shown; [ ] = remark or other dose. An excerpt weighted towards active compounds, which were near 21% of everything screened. Unless noted, calls follow the shape of the dose curve; as a rule, active = well fitted inhibition curve with a large enough effect; inconclusive = small, poorly fitted or top-dose-only effect, or another doubt; inactive = no such curve, though single readings can be large or run the other way.

SMILES | Cycloheximide cs | NS1 function inh | Pf growth 48h | Pf growth 96h | Shiga inhibitor | SARS PLP yeast
O=C(O)c1cccc(NS(=O)(=O)c2ccc3c(c2)C(=O)c2ccccc2C3=O)c1 | 16* | 4% | 24% | -18% | 20 | 0%
NS(=O)(=O)c1ccc(CCNC(=O)CSc2nc3ccsc3c(=O)n2CC(=O)O)cc1 | -5 | -1% | -11% | 1.2µM* | -4 | 16%
O=C(NCC1CCCO1)c1cc2c([nH]c3ccccc32)c(-c2cccc(Br)c2)n1 (stereo not given) | -2 | -21% | ? | 3.7µM* | -5 | -16%
COc1cccc(OCC(=O)Nc2ccc(OC)c(OC)c2)c1 | 11 | -10% | 2% | 25% | 28 | -5%
O=C(Nc1sc(-c2ccccc2)cc1C(=O)O)c1ccccc1 | 35* | -85% | 45% | 258% | 52* | -7%
O=C(Nc1sc2c(c1C(=O)O)CCCC2)c1cccc(Cl)c1 | 50* | -54% | 46% | 27% | 98* | -8%
Cc1ccc(C(=O)O)cc1NC(=O)Nc1ccc2c(c1)OCO2 | 20* | / | 100% | 7% | 73* | -3%
COC(=O)CN(c1nc(C)c(Br)c(OC)n1)S(=O)(=O)c1ccccc1 | -1 | -27% | ? | 217% | -6 | -10%
CCOc1ccc(NC(=O)N2CCC(c3ccc(C)cc3)C2)cc1 (stereo not given) | 18* | -11% | 26% | 1% | 30 | 0%
O=C(c1cc2cc3ccc(Cl)cc3nc2o1)N1CCCCCC1 | 21* | -14% | 3% | -8% | 79* | -8%
NNC(=O)CN1C(CN2CCOCC2)=Nc2ccc(Br)cc2C1c1ccccc1 (stereo not given) | -7 | 7% | ? | 13µM* | -6 | 1%
Nc1ccc2nc(COc3ccccc3)[nH]c2c1 | 9.9* | -6% | 49% | 7.4µM* | 4 | -6%
O=C(CCN1C(=O)c2ccccc2C1=O)N1CCOCC1 | -3 | 0% | -6% | 5% | -5 | 4%
CNC(=S)Nc1cccc(Cl)c1C | -6 | 3% | 5% | -3%[5.75 µM] | -13 | 0%
COc1ccc(Cn2c(SCC(=O)NCc3ccco3)nc3ccsc3c2=O)cc1 | 17* | 2% | 13µM* | 0% | -40 | 2%
COc1ccc(C2=NN3C(=O)c4c(ccc(OC)c4OC)C3C2)cc1 (stereo not given) | 12 | -23% | 2.6µM* | -16% | -10 | -8%
Cc1ccc(S(=O)(=O)CC(=O)Nc2nc3ccccc3s2)cc1 | -2 | 4% | -4% | ? | 2 | -1%
CC1c2[nH]c3ccccc3c2C[C@H]2C(=O)N(CCCN(C)C)CC(=O)N12 (stereo not given in full) | 7 | 2% | 10% | 20% | -6 | -2%
O=c1/c(=C/c2ccc(O)cc2)sc2n1CCCN=2 | 21 | -8% | 112% | 231% | 104* | ?
CC[C@@H](C)[C@H](CNC)NC[C@@H](Cc1cccc2ccccc12)NCCc1cccc(C(F)(F)F)c1 | -8 | -2% | ? | 7.4µM* | -11 | -2%
Cc1ccc(-c2ccc(/C=C(\C#N)C(N)=S)n2C)cc1 | 59* | 0% | 5% | ? | 61* | 0%
CCSc1nnc(NC(=O)CCN2C(=O)C3CCCCC3C2=O)s1 (stereo not given) | / | / | 22% | -35% | / | -2%
COc1ccc(CNC(=O)c2ccc3ccccc3n2)cc1OC | 2 | -22% | 4% | 34% | 27 | -3%
O=C(C1COc2ccccc2O1)N1CCN(c2ccccc2F)CC1 (stereo not given) | 1 | -4% | 12µM* | ? | 25 | -8%
Cc1cccc(NC(=O)CCSc2ccccc2)c1C | 12* | 1% | 15% | -5% | 19 | 0%
SMILES | Cycloheximide cs | NS1 function inh | Pf growth 48h | Pf growth 96h | Shiga inhibitor | SARS PLP yeast
CC(C)C[C@H](NC(=O)N1CC(=O)Nc2ccccc21)C(=O)N1CCC(C(=O)O)CC1 | -3 | -1% | 17% | 20% | -5 | 1%
CCCn1c(O)c(N=N)c2ccccc21 | 0 | 2% | 3% | 14% | -16 | -2%
CCOC(=O)C1CCCN(C(=O)c2cc(Nc3ccc(OC)cc3)nc3ccccc23)C1 (stereo not given) | 7 | -35% | ? | ? | 17 | /
CC(=O)Nc1sc(N/N=C\c2cccc(Cl)c2)nc1-c1cccs1 | 19* | 6% | ? | ? | 9 | 14%
Cc1ccc(C(=O)CN2C(=O)c3ccccc3S2(=O)=O)cc1 | -2 | 2% | 3.7µM* | 76% | -18 | 1%
Cc1ccc(C)c(NC(=S)NNC(=O)c2cc3c(s2)CCC(C)C3)c1 (stereo not given) | -1 | 8% | 19% | -16% | -8 | ?
CC(=O)Nc1cccc(NC(=O)CSc2nc3c(c(=O)n(C)c(=O)n3C)n2C)c1 | -2 | 14% | 12% | -16% | -5 | 7%
CC[C@H](C)[C@H](NC(=O)OCc1ccccc1)C(=O)Nc1ccc(NC(C)=O)cc1 | -5 | / | 17% | -9% | -7 | 3%
NS(=O)(=O)c1ccc(N2C(=O)C(=O)/C(=C(/O)c3ccccc3)C2c2ccc(Cl)cc2)cc1 (stereo not given) | 11* | ? | -9% | -6% | 25 | 1%
CCc1ccccc1NC(=S)NCC1CCN(c2ccc(OC)cc2)C1 (stereo not given) | 1 | -31% | 12µM* | ? | 2 | 0%
COc1ccc(CCNC(=O)c2cc(-c3cc(C)ccc3O)n[nH]2)cc1OC | 4 | 1% | / | ? | -6 | -6%
O=C(COc1ccc2ccccc2c1)N1CCN(c2ccccc2)CC1 | / | / | 33% | 30% | / | -1%
O=C(c1ccccc1)c1ccc(N2CCOCC2)c(F)c1 | 21* | 2% | 187% | 0% | 131* | 5%
CC1C/C(=C/c2ccco2)C(=O)/C(=C/c2ccco2)C1 (stereo not given) | -1 | -10% | 50% | 8.3µM* | -2 | -43%
CC(=O)Nc1c(C(=O)c2ccccc2)oc2ccccc12 | -5 | -11% | -19% | ? | -11 | 0%
Cc1nn(CC(=O)NCCCN2CCCCC2C)c(=O)c2cccn12 (stereo not given) | -2 | 3% | 28% | -6% | -3 | -17%
O=[N+]([O-])c1ccc(Sc2nnnn2-c2ccccc2)nc1 | 12 | / | ? | ? | 17 | -17%
CCOc1ccc(/C=C/C(=O)c2ccccc2)cc1 | 31* | -36% | 112% | 185% | 43 | -6%
COc1ccccc1C1CC(c2cccs2)=NN1C(=O)CCC(=O)O (stereo not given) | -2 | 4% | -8% | ? | -2 | -7%
Cc1cc(C(=O)CSc2nnc(N)s2)c(C)n1Cc1cccs1 | 57* | 10% | -35% | -96% | 83* | 3%
O=c1[nH]c(=S)n(C2CC2)c(O)c1/C=N/Nc1cccc2ccccc12 | 25* | ? | 11% | -98% | 72* | -6%
CCCOc1ccc(-c2c(C(=O)N/N=C/c3ccc(OC)cc3)nnn2-c2nonc2N)cc1 | 1 | 11% | 1% | -3% | 15 | 4%
